This is an account of results in PubChem BioAssay (NCATS).

Test [1] concerns the target Cellular tumor antigen p53 (Homo sapiens) (UniProt P04637). Briefly: Primary qHTS for small molecule compounds that upregulate eGFP-tagged delta133p53alpha (in N-terminal) cells. (AID 2060322). Also: nearly all actives have a fitted effect of over 75% in size. Also: potency is read from the fitted curve at half-maximal effect.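 As to activation: cells pre-induced with doxycycline then dosed without doxycycline; 0% = DMSO vehicle and 100% = reference activator.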 The conditions noted are these: NCI-H358 eGFP-delta133p53alpha fluorescence, 24 h; activation: stronger effect = higher value. The procedure, abridged:
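NCI-H358 cells pre-induced 24 h with 10 ng/ml doxycycline for eGFP-delta133p53alpha, plated dox-free and exposed 24 h at 37C to titrated compounds. Fixed, Hoechst-stained; gated GFP peak intensity by laser scanning cytometry, normalized to DMSO (0%) and 57.5 uM 5-azacytidine (100%).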
(qHTS replaces the single test concentration by a dilution series.)

Test [2] addresses Aldehyde dehydrogenase, mitochondrial (Homo sapiens) (UniProt P05091). Briefly: qHTS for Inhibitors of the Aldehyde Dehydrogenase Family (ALDH2) Primary screen (AID 2061308).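 Also: plate controls were vehicle for no effect and reference inhibitor for full effect; nearly all actives have a fitted effect of over 55% in size.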 The conditions noted are these: ALDH2 enzyme inhibition qHTS, 1536-well; series mostly up to 56 µM.
Test [3] deals with Retinaldehyde dehydrogenase 3 (Homo sapiens) (UniProt P47895). Briefly: qHTS for Inhibitors of the Aldehyde Dehydrogenase Family (ALDH1A3) Primary screen (AID 2061315).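 Also: plate controls were DMSO vehicle for no effect and reference inhibitor for full effect.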 The note with it: ALDH inhibition qHTS; series mostly up to 56 µM.

Inconclusive results are not listed. Values without a mark were called inactive. Calls of active or inactive are those of the source. Calls follow the shape of the dose curve; as a rule, active = well fitted curve in the direction sought with a large enough effect; inconclusive = small, poorly fitted or top-dose-only effect, or another doubt; inactive = no such curve, though single readings can be large; an effect the other way counts as inactive or inconclusive.

Cellular tumor antigen p53 (Homo sapiens), sequence (P04637 whole entry, looked up): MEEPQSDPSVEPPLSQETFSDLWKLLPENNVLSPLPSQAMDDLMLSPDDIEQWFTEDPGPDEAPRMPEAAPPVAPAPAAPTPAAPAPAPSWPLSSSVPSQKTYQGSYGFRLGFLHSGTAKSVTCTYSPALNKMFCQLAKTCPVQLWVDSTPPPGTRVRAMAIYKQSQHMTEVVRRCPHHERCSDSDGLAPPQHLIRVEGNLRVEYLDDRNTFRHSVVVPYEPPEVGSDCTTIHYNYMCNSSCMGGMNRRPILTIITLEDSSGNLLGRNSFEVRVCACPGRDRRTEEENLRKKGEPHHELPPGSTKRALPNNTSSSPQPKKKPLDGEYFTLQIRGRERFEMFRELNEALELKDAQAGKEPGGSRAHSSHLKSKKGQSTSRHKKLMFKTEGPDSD

In the case of `COc1c(C)c(OCC=C(C)C)cc2c1C(=O)NC2=O`, the activation in test [1] was -12.2%. For the same compound, the Potency result in test [2] and in test [3] was “inactive” throughout.
On to `CC1=CCC(C(C)(C)O[C@@H]2O[C@H](CO[C@@H]3O[C@@H](C)[C@H](O)[C@@H](O)[C@H]3O)[C@@H](O)[C@H](O)[C@H]2O)CC1` (some centres undefined), for which, in test [1], the activation is -6.11%. The Potency entry in test [2] and in test [3] was “inactive” in each case.
As to `NC(=O)C1=CC2C3C=CC2C(OC3=O)O1` (centres undefined), the activation in test [1] was 27.5%. Further, the Potency result in test [2] and in test [3] was “inactive” each time.
Consider `COC(=O)C[C@@H]1C(C(=O)O)=CO[C@@H](O[C@@H]2O[C@H](CO)[C@@H](O)[C@H](O)[C@H]2O)/C1=C\COC(=O)/C=C/c1ccc(O)c(OC)c1`, for which the activation in test [1] was 6.87%. In addition, the Potency entry in test [2] and in test [3] was “inactive” each time.
On to `NC(=NCCCCCCN=C(N)/N=C(\N)Nc1ccc(Cl)cc1)/N=C(\N)Nc1ccc(Cl)cc1`, for which the Potency in test [1] was 30.1 µM (active). The Potency result in test [2] and in test [3] was “inactive” each time.
For `C=C1C(=O)O[C@@H]2CC(C)=C([C@@H](C)CCCOC(C)=O)[C@@H](O)[C@H]12`, in test [1], the activation was 28.6%. For the same compound, the Potency result in test [2] and in test [3] was “inactive” throughout.
Take `CC(C)(O)[C@@H]1CC[C@]2(CO)[C@@H](O)CC[C@](C)(O)[C@H]2[C@@H]1O[C@@H]1O[C@H](CO)[C@@H](O)[C@H](O)[C@H]1O`: the activation in test [1] was 1.53%. For the same compound, the Potency result in test [2] and in test [3] was “inactive” each time.
As for `CC(=O)OC/C=C(\C)C(CC1C(C)=C(OC(C)=O)C(=O)C2C(C)(C)C(O)CCC12C)OC(C)=O` (centres undefined), the activation in test [1] was -2.68%. The Potency result in test [2] and in test [3] was “inactive” throughout.
Take `COc1ccc(S(=O)(=O)n2cnc3cc(C)c(C)cc32)cc1`: the activation in test [1] was -3.67%. The Potency result in test [2] and in test [3] was “inactive” in each case.
For the compound `C/C=C(/C)C(=O)OC1C2OC2C2(CO2)C2C3OC(=O)C(C)C3CCC12C` (centres undefined), the activation in test [1] is 18.3%. For the same compound, the Potency entry in test [2] and in test [3] was “inactive” throughout.
On to `CCCCCc1ccc(/C=C/C(=O)Nc2cc(Cl)ccc2C(=O)O)cc1`, for which the activation in test [1] is -1%. Besides, the Potency result in test [2] and in test [3] was “inactive” each time.
Consider `C=C1CC[C@H]2[C@@H](/C=C(\C)C(=O)[C@@]3(OC(C)=O)C[C@H](C)[C@H](OC(C)=O)[C@@H]3[C@H]1OC(C)=O)C2(C)C`, for which the activation in test [1] is -20.6%. The Potency result in test [2] and in test [3] was “inactive” throughout.
For the compound `CC(=O)O[C@@H](CO[C@@H]1O[C@H](CO)[C@H](O)[C@H](O)[C@H]1O)[C@]1(C)C=C2CC[C@@H]3C(C)(C)[C@@H](O)CC[C@@]3(C)[C@@H]2CC1`, the activation in test [1] was 18.3%. Further, the Potency result in test [2] and in test [3] was “inactive” in each case.
